Assay results reported in PubChem BioAssay (Tox21).
Where “and” joins values, the source holds several entries; their conditions need not be identical. Identical values can stand only once. Records with an inconclusive call do not appear. Calls of active or inactive are those of the source. Unless noted, calls come from the whole dose curve; as a rule, active = well fitted curve in the direction sought with a large enough effect in the repeat runs; inconclusive = weak or mixed curves; inactive = no such curve, though single readings can be large; an effect the other way counts as inactive or inconclusive.

Experiments:
[1] = qHTS assay to identify small molecule agonists of the androgen receptor (AR) signaling pathway in the presence of an antagonist - cell viability counter screen (AID 1259379); note: nearly all actives have a fitted effect of over 25% in size; note: potency is the fitted concentration of half-maximal effect
In short: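 Cells: MDA-kb2 (MMTV-luc, AR and GR elements), 3,000/well, 5 hr settle. Added: nilutamide 3.0uM final, then compounds (15 conc.). Incubation: 16 hr, 37C, no CO2. Read-out: CellTiter-Fluor, 1 hr, fluorescence.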

[2] = qHTS assay to identify small molecule agonists of the estrogen receptor beta (ER-beta) signaling pathway - cell viability counter screen (AID 1259380); note: nearly all actives have a fitted effect of over 30% in size; note: potency is the fitted concentration of half-maximal effect
In short: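 HEK293T ER-beta-UAS-bla; 2% CS-FBS; 6 hr pre-plate, 16 hr cpd at 37C/5% CO2; LiveBLAzer read first, then CellTiter-Glo 30 min RT, luminescence.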

[3] = target: Androgen receptor (Homo sapiens) (UniProt P10275); experiment: qHTS assay to identify small molecule agonists of the androgen receptor (AR) signaling pathway in the presence of an antagonist (AID 1259381; calls by dose curve; note: nearly all actives have a fitted effect of over 15% in size; note: potency is the fitted concentration of half-maximal effect)
Chain of Androgen receptor (Homo sapiens) (P10275 whole entry, looked up): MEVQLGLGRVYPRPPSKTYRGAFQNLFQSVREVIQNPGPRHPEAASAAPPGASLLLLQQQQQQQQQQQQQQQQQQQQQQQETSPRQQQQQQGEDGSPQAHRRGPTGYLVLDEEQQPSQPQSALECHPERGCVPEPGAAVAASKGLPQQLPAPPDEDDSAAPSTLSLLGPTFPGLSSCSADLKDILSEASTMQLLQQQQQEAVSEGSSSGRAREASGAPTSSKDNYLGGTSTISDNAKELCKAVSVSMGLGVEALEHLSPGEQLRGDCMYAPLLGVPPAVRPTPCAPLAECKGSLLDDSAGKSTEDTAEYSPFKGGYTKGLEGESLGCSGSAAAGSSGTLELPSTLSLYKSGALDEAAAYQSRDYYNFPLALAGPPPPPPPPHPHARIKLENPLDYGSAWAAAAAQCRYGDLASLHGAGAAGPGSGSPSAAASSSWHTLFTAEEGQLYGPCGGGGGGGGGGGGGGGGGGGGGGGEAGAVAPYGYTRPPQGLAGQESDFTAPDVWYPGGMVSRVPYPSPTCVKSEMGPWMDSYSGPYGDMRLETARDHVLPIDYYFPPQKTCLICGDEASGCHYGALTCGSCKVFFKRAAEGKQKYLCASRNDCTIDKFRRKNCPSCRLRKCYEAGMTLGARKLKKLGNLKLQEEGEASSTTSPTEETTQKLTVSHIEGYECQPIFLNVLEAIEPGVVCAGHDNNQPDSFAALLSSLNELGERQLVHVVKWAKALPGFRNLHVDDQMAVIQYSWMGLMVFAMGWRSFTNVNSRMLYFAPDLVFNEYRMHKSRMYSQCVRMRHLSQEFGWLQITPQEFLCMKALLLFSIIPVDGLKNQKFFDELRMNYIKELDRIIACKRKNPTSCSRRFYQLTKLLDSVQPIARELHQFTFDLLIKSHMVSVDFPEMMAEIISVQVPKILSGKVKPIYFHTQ
In short: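 MDA-kb2 cells, 3,000/well, rested 5hr at 37C/0% CO2 → nilutamide 3.0uM final or buffer → compounds, 15 conc. → 16hr at 37C → ONE-Glo, 30min RT → luminescence.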

[4] = qHTS assay to identify small molecule antagonists of the estrogen receptor beta (ER-beta) signaling pathway - cell viability counter screen (AID 1259382); note: nearly all actives have a fitted effect of over 55% in size; note: potency is the fitted concentration of half-maximal effect
In short: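 Cells: ER-beta-UAS-bla HEK293T, 2,000/well, 2% CS-FBS, 6 hr settle. Cpd + E2 (1nM final), 16 hr, 37C/5% CO2. Bla FRET substrate 2 hr RT, then CellTiter-Glo 30 min RT, luminescence.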

[5] = target: Estrogen receptor (Homo sapiens) (UniProt P03372); experiment: qHTS assay to identify small molecule agonists of the estrogen receptor alpha (ER-alpha) signaling pathway in the presence of an antagonist (AID 1259383; calls by dose curve; note: top concentration of the series differs between compounds; nearly all actives have a fitted effect of over 15% in size)
Chain of Estrogen receptor (Homo sapiens) (P03372 whole entry, looked up): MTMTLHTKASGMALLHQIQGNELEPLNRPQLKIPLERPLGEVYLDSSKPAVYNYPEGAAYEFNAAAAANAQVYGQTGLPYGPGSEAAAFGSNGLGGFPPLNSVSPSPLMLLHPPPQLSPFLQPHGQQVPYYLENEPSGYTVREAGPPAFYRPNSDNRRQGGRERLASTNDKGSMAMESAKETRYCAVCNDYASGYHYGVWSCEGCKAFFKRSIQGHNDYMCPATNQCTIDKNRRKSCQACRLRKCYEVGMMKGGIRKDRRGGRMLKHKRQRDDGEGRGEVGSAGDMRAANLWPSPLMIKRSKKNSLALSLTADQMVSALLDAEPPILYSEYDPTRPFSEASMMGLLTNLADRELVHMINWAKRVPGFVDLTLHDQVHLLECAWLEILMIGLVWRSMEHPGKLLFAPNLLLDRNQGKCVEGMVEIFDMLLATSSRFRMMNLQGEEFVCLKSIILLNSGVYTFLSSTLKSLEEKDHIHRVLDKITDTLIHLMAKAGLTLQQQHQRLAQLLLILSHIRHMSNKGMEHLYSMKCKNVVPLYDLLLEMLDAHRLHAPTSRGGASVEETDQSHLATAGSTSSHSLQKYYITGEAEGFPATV
In short: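 VM7Luc4E2, endog. ER-alpha + 4×ERE-luc; charcoal-stripped FBS, phenol red-free, 5 d; 24hr plating; +10.0nM ICI-182,780 (final); cpds 15 conc, 22hr, 37C/5% CO2; ONE-Glo luminescence.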

[6] = qHTS assay to identify small molecule agonists or antagonists of the thyroid stimulating hormone receptor (TSHR) signaling pathway - wild type cell line counter screen (AID 1259384; calls by dose curve)
In short: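 Wild-type Hek293 cells, 800/well, 18 h at 37C, then compound with Ro20-1724 for 30 min RT. cAMP by HTRF (cAMP-d2/anti-cAMP cryptate), 1 h RT, fluorescence read. 15 concentrations, triplicates.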

[7] = target: Thyrotropin receptor (Homo sapiens) (UniProt P16473); experiment: qHTS assay to identify small molecule antagonists of the thyroid stimulating hormone receptor (TSHR) signaling pathway (AID 1259385; calls by dose curve; note: nearly all actives have a fitted effect of over 20% in size; note: potency is the fitted concentration of half-maximal effect)
Chain of Thyrotropin receptor (Homo sapiens) (P16473 whole entry, looked up): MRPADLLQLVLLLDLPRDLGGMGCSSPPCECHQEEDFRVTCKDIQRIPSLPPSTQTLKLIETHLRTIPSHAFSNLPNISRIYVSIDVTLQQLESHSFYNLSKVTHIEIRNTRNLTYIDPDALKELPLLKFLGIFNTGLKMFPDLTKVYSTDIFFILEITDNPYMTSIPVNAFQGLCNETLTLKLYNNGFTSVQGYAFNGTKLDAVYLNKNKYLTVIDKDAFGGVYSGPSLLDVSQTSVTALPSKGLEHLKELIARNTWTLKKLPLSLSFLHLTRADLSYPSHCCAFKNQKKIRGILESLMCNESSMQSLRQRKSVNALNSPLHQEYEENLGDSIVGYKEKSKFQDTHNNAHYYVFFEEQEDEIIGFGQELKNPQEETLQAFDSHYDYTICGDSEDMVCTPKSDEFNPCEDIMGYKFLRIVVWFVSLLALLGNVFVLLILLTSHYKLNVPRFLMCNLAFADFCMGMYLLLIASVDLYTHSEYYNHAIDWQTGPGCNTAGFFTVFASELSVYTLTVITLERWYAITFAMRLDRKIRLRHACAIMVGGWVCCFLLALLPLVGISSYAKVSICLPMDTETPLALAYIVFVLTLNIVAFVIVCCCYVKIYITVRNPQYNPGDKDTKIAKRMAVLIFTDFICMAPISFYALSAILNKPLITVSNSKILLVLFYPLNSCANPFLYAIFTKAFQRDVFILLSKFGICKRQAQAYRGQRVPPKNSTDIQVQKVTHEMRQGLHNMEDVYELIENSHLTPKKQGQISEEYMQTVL
In short: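 TSHR-HEK293 cells (800/well) plated 18 h, then compounds with Ro20-1724 and TSH at 1.5 ng/mL final, 30 min at room temperature. cAMP quantified by HTRF (cAMP-d2/anti-cAMP-cryptate, 1 h); 15 concentrations in triplicate.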

[8] = qHTS assay to identify small molecule agonists of the estrogen receptor alpha (ER-alpha) signaling pathway in the presence of an antagonist - cell viability counter screen (AID 1259386);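 note: cells exposed to compounds for 22 h at 37 °C before the viability read; nearly all actives have a fitted effect of over 30% in size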; note: potency is the fitted concentration of half-maximal effect
In short: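 VM7Luc4E2, stripped-serum pre-culture 5 d; 24hr plating; +ICI-182,780 10.0nM final; cpds 15 conc, 22hr, 37C/5% CO2; CellTiter-Fluor added at 21hr, fluorescence 1hr later.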

[9] = qHTS assay to identify small molecule antagonists of the progesterone receptor (PR) signaling pathway - cell viability counter screen (AID 1346798); note: nearly all actives have a fitted effect of over 50% in size; note: potency is the fitted concentration of half-maximal effect
In short: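 In the same plates used for the beta-lactamase readout, cell viability of compound- and R5020-treated PR-UAS-bla HEK293T cells (16 hr, 37C) was assessed by CellTiter-Glo luminescence.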

[10] = qHTS assay to identify small molecule agonists of the TGF-beta/Smad signaling pathway - cell viability counter screen (AID 1346829); note: nearly all actives have a fitted effect of over 45% in size; note: potency is the fitted concentration of half-maximal effect
In short: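 SBE-bla HEK 293T cells plated overnight, compound exposure 5 hr at 37 C. Viability read in the same wells by CellTiter-Glo luminescence after 30 min at room temperature, following the beta-lactamase read.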

[11] = target: Thyrotropin-releasing hormone receptor (Homo sapiens) (UniProt P34981); experiment: qHTS assay to identify small molecule antagonists of the thyrotropin-releasing hormone receptor (TRHR) signaling pathway (AID 1346877; active = well fitted inhibition curve with a large enough effect in the repeat runs, not every such curve was filed as active; note: potency is the fitted concentration of half-maximal effect)
Chain of Thyrotropin-releasing hormone receptor (Homo sapiens) (P34981 whole entry, looked up): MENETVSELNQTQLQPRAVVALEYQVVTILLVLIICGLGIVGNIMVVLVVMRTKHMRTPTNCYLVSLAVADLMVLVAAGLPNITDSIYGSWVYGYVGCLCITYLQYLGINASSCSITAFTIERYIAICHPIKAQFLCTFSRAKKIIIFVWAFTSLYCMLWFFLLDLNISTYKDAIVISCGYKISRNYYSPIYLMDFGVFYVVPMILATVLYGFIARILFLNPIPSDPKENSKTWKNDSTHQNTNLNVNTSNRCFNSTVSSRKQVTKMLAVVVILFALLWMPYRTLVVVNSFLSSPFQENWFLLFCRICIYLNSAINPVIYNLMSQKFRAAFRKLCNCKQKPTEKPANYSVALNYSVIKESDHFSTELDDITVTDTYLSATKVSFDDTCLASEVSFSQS
In short: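 Intracellular calcium fluorescence, read kinetically every second over 3 min, reports TRH-evoked signalling in HEK293 cells carrying TRHR. Test compounds were added 5 min ahead of a 1 nM TRH challenge.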

[12] = target: Thyrotropin-releasing hormone receptor (Homo sapiens) (UniProt P34981); experiment: qHTS assay to identify small molecule agonists of the thyrotropin-releasing hormone receptor (TRHR) signaling pathway (AID 1346891; calls by dose curve; note: potency is the fitted concentration of half-maximal effect; for activation: series mostly up to about 58 µM)
In short: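 Readout was intracellular calcium fluorescence in TRHR-Hek293 cells. Cells were incubated 18 h, dye-loaded 2 h at 37 °C, and treated with compound in agonist mode.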

[13] = target: Estrogen receptor beta (Homo sapiens) (UniProt Q92731); experiment: qHTS assay to identify small molecule antagonists of the estrogen receptor beta (ER-beta) signaling pathway (AID 1259378; active = well fitted inhibition curve with a large enough effect in the signal ratio in the repeat runs, not every such curve was filed as active; the % refers to the signal ratio; note: potency is the fitted concentration of half-maximal effect)
Chain of Estrogen receptor beta (Homo sapiens) (Q92731 whole entry, looked up): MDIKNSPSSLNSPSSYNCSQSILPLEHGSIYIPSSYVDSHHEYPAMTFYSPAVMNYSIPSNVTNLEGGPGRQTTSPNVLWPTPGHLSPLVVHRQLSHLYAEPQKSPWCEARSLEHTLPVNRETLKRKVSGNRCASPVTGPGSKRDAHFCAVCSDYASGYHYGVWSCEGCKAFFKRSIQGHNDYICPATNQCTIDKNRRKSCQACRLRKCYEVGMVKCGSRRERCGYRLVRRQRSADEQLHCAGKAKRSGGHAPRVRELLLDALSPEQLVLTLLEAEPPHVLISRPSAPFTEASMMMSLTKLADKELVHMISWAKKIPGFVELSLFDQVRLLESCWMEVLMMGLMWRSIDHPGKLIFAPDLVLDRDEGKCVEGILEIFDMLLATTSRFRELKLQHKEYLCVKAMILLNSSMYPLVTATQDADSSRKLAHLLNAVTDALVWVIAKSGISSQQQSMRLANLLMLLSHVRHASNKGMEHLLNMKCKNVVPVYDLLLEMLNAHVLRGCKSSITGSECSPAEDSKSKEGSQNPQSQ
In short: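 ER-beta-UAS-bla HEK293T cells in 2% charcoal-stripped FBS medium treated with compound plus 1nM final 17-beta-estradiol for 16 hr at 37C. Beta-lactamase reporter read by FRET substrate fluorescence after 2 hours at room temperature.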

[14] = target: Progesterone receptor (Homo sapiens) (UniProt P06401); experiment: qHTS assay to identify small molecule agonists of the progesterone receptor (PR) signaling pathway (AID 1346784; calls by dose curve; note: nearly all actives have a fitted effect of over 30% in size; note: potency is the fitted concentration of half-maximal effect)
Chain of Progesterone receptor (Homo sapiens) (P06401 whole entry, looked up): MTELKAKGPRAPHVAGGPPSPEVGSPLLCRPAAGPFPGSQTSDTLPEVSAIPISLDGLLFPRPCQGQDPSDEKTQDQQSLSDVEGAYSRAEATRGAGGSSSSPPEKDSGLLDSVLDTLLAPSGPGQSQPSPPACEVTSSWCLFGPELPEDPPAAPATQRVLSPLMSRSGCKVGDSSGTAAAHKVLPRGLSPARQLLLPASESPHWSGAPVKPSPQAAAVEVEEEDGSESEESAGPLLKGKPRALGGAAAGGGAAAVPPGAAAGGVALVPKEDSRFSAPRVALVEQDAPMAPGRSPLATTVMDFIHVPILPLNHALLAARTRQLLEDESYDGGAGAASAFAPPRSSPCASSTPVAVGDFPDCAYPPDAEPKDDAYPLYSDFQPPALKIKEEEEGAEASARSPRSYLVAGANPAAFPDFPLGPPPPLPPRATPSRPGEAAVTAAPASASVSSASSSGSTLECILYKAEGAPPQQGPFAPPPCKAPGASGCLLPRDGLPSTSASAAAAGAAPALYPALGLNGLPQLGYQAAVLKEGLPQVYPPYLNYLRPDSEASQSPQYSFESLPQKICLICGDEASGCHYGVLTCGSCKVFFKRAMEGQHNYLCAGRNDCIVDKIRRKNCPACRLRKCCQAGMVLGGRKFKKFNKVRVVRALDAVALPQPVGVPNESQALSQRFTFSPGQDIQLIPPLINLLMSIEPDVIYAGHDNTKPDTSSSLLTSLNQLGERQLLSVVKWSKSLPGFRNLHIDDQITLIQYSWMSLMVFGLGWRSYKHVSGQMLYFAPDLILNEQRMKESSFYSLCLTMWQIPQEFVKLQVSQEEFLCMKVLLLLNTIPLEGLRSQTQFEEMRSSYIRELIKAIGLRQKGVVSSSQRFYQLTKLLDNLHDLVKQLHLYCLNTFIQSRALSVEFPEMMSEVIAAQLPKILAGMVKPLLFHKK
In short: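 Reporter assay, GripTite PR-UAS-bla HEK 293T cells: 16 hr exposure to DMSO-dissolved compounds at 37C, 5% CO2, in steroid-depleted (2% charcoal-stripped FBS) medium; beta-lactamase measured by FRET fluorescence.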

[15] = target: Progesterone receptor (Homo sapiens) (UniProt P06401); experiment: qHTS assay to identify small molecule antagonists of the progesterone receptor (PR) signaling pathway (AID 1346795; active = well fitted inhibition curve with a large enough effect in the signal ratio in the repeat runs, not every such curve was filed as active; the % refers to the signal ratio; note: potency is the fitted concentration of half-maximal effect)
In short: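 Stimulus R5020 at 1 nM final; cells HEK293T PR-UAS-bla; medium with 2% charcoal-stripped FBS; compound exposure 16 hr at 37C, 5% CO2; detection by FRET beta-lactamase substrate, 2 hr, room temperature.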

[16] = qHTS assay to identify small molecule agonists of the progesterone receptor (PR) signaling pathway - cell viability counter screen (AID 1346799; calls by dose curve; note: nearly all actives have a fitted effect of over 45% in size; note: potency is the fitted concentration of half-maximal effect)
In short: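 Multiplexed viability read: CellTiter-Glo luminescence, 30 min RT, following LiveBLAzer FRET measurement on PR-UAS-bla HEK293T cells exposed to compounds 16 hr.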

[17] = qHTS assay to identify small molecule antagonists of the TGF-beta/Smad signaling pathway - cell viability counter screen (AID 1346824); note: nearly all actives have a fitted effect of over 50% in size; note: potency is the fitted concentration of half-maximal effect
In short: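 SBE-bla HEK 293T cells, incubated overnight, then compound plus 0.25 ng/mL TGF-beta1 (stock added) for 5 hr at 37 C. Viability was read in the same wells by CellTiter-Glo luminescence after 30 min at room temperature.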

[18] = qHTS assay to identify small molecule agonists of the TGF-beta/Smad signaling pathway (AID 1346859; active = well fitted activation curve with a large enough effect in the signal ratio in the repeat runs, not every such curve was filed as active; the % refers to the signal ratio; note: series mostly up to about 77 µM)
In short: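 Screening used HEK 293T SBE-bla cells at 4,000/well. Test agents: 5 hr, 37 C. Detection: FRET substrate, 2 hr RT, then excitation 405 nm with emissions at 460 and 530 nm.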

[19] = Human pregnane X receptor (PXR) small molecule agonists, qHTS cell viability counter screen (AID 1346977); note: nearly all actives have a fitted effect of over 50% in size; note: potency is the fitted concentration of half-maximal effect
In short: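 In each well, the PXR reporter HepG2 line was checked for viability: CellTiter-Fluor reagent added 23hr post-dosing, fluorescence read after 1hr incubation at 37C.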

Measured: Potency

[CH3][Hg][Cl]
active: [1] 21.6 µM | [2] 60.9 µM | [7] 17.2 µM | [11] 30.1 µM | [12] 17.3 µM
inactive: [3] | [4] | [5] | [6] | [8] | [9] | [10]

ClC1=C(Cl)C2(Cl)C3C(Cl)C(Cl)CC3C1(Cl)C2(Cl)Cl (centres undefined)
inactive: [1] | [3] | [4] | [5] | [14] | [9] | [17] | [18] | [11] | [12]
active: [13] 12.2 µM and 27.3 µM | [2] 43.1 µM and 61.1 µM | [15] 4.31 µM and 21.7 µM | [16] 48.4 µM and 61.1 µM | [10] 48.8 µM

CC(C)[C@H](C(=O)O[C@H](C#N)c1cccc(Oc2ccccc2)c1)c1ccc(Cl)cc1
inactive: [13] | [1] | [4] | [6] | [7] | [17] | [18] | [19]

CC1(C)CN=C(NN=C(/C=C/c2ccc(C(F)(F)F)cc2)/C=C/c2ccc(C(F)(F)F)cc2)NC1
inactive: [3] | [5] | [6]
active: [1] 30.6 µM | [2] 19.3 µM | [4] 19.3 µM | [9] 38.6 µM | [16] 21.7 µM | [17] 38.9 µM | [10] 34.7 µM | [19] 12.2 µM

C[C@]12Cc3nonc3C[C@@H]1CC[C@@H]1[C@@H]2CC[C@@]2(C)[C@H]1CC[C@]2(C)O
inactive: [5] | [6] | [7] | [8] | [18] | [11] | [12] | [19]
active: [13] 18.8 µM | [2] 26.6 µM | [3] 0.0237 µM | [4] 29.8 µM | [14] 1.19 µM

Cn1[nH]nnc1=S
inactive: [13] | [1] | [4] | [5] | [7] | [8] | [14] | [17] | [10] | [18] | [11] | [12] | [19]

Cc1cc(Cl)ccc1O[C@H](C)C(=O)O
inactive: [13] | [1] | [2] | [4] | [5] | [8] | [14] | [15] | [9] | [10] | [19]

CC(Cl)CN(C)C (centres undefined)
inactive: [1] | [2] | [3] | [4] | [5] | [6] | [7] | [8] | [14] | [9] | [16] | [10] | [18] | [11] | [12] | [19]

S=C=Nc1cccc2ccccc12
active: [2] 60.5 µM | [4] 67.9 µM | [8] 60.5 µM | [19] 53.9 µM
inactive: [1] | [3] | [5] | [6] | [17] | [10] | [18] | [11] | [12]

SCc1ccco1
inactive: [1] | [2] | [3] | [4] | [5] | [6] | [7] | [8] | [14] | [15] | [9] | [16] | [17] | [10] | [18] | [11] | [12] | [19]

CN(CCCC(=O)c1cccnc1)N=O
inactive: [1] | [2] | [3] | [4] | [5] | [6] | [7] | [8] | [14] | [15] | [9] | [16] | [17] | [10] | [18] | [11] | [12] | [19]

CC1CCC(C(C)C)C(OC(=O)c2ccccc2N)C1 (centres undefined)
inactive: [1] | [5] | [6] | [18] | [11] | [12]
active: [13] 8.51 µM | [2] 30.2 µM | [4] 60.3 µM | [7] 60.3 µM | [9] 60.3 µM | [16] 53.7 µM

N#Cc1ccc(O)cc1
inactive: [1] | [2] | [3] | [4] | [5] | [6] | [7] | [14] | [15] | [9] | [16] | [17] | [10] | [18] | [11] | [12] | [19]

CCCCCCCCCCBr
inactive: [13] | [1] | [4] | [5] | [8] | [14] | [15] | [9] | [10] | [18] | [11] | [12] | [19]

FC(F)(F)c1cccc(C2=CCN(CCc3ccc4ccccc4c3)CC2)c1
inactive: [13] | [1] | [4] | [8] | [14] | [15] | [9] | [16] | [17] | [10] | [18] | [11] | [12] | [19]
